Measurements published in PubChem BioAssay (Tox21).
A number with no mark means an inactive call. The source made the active and inactive calls. Calls come from the whole dose curve.

test: qHTS assay to identify small molecule agonists of the estrogen related receptor (ERR) signaling pathway from Tox21 library (AID 1224849); settings: ERR reporter cell line, ONE-Glo luciferase, 18 h; at 92.4 µM (top of the series) unless noted; note: nearly all actives have a fitted effect of over 15% in size
Excerpt: National Center for Advancing Translational Sciences [NCATS]
NIH Chemical Genomics Center [NCGC]
U.S. Environmental Protection Agency [EPA]
National Institutes of Environmental Health Sciences [NIEHS]
National Toxicology Program [NTP]
Estrogen related receptors (ERRs), the first orphan nuclear receptors discovered, play an important role in the control of cellular energy metabolism. ERRs are required for high-energy production in response to the environmental challenges. ERR-alpha was also identified as an adverse marker for breast cancer progression; ERR-alpha-positive tumors have a poor prognosis. To screen and to identify environmental compounds that perturb the ERR signaling pathways could provide valuable information for potential therapeutic or preventive measures in the treatment of metabolic disease. For identifying ERR agonists, ERR cell line (provided by NTP) has been used to screen Tox21 10K library.
The ERR cells were dispensed at 2,000 cells/5 ul/well in 1536-well white plates using a Multidrop dispenser. After the assay plates were incubated at a 37 C/5% CO2 incubator for 6 hours, 23 nL of compounds dissolved in DMSO, positive and negative controls or DMSO only was transferred to the assay plate by a pin tool. The plates were incubated at 37 C for 18 hours. 4 ul/well of One-Glo reagent was added into the assay plates using a Flying Reagent Dispenser. After 30-minute incubation at room temperature, the luminescence intensity in the plates was measured using a ViewLux plate reader.
% is set by controls: 0 for no effect and ±100 for the full control effect.

| SMILES | activity change, positive = activation |
| --- | --- |
| CCCCCCn1c(=O)c2c(ncn2C)n(C)c1=O | -1.88% [at 42.5 µM] |
| CCCCNc1ccc(C(=O)OCCN(CC)CC)cc1 | -11.3% [at 42.5 µM] |
| O=S(=O)(O)C(F)(F)F | 4.04% |
| c1ccc(CN(CC2=NCCN2)c2ccccc2)cc1 | -0.231% [at 42.5 µM] |
| C[C@]12C(=O)OC(=O)[C@H]1[C@H]1C=C[C@@H]2C1 | 0.566% |
| O=c1[nH]cnc2c1ncn2[C@@H]1O[C@H](CO)[C@@H](O)[C@H]1O | 2.74% [at 42.5 µM] |
| CCOC(=O)NCCC[Si](OCC)(OCC)OCC | -9.42% |
| CCCCc1ccc2nc(NC(=O)OC)[nH]c2c1 | 17.3% [at 42.5 µM] (active) |
| CC(C)C1=CC2=CC[C@@H]3[C@](C)(CCC[C@@]3(C)C(=O)O)[C@H]2CC1 | -16.7% |
| O=C(CC(=O)C(F)(F)F)c1ccccc1 | -6.03% |
| CCN(CCCc1ccccc1)CCCc1ccccc1 | -7.88% [at 42.5 µM] |
| CCCCCCOc1ccc(N)cc1 | 2.67% |
| CC(C)(C)c1ccc(OC(=O)c2ccccc2O)cc1 | 132% (active) |
| CC1=C(CC(=O)O)c2cc(F)ccc2/C1=C\c1ccc(S(C)(=O)=O)cc1 | 5.91% [at 42.5 µM] |
| NNS(=O)(=O)c1ccc(Oc2ccc(S(=O)(=O)NN)cc2)cc1 | -13.2% |
| O=C(CCCl)NCc1ccccc1 | 5.97% [at 42.5 µM] |
| CC(C)(CO)[C@@H](O)C(=O)NCCC(=O)O | 7.16% |
| ICCc1ccccc1 | -17.9% |
| Cc1ncc(CO)c(CN)c1O | 4.27% [at 42.5 µM] |
| CCCc1c2oc(C(=O)O)cc(=O)c2cc2c(=O)cc(C(=O)O)n(CC)c12 | 1.31% [at 42.5 µM] |

| SMILES | activity change, positive = activation |
| --- | --- |
| CCCCC(=O)O[C@]1(C(=O)CO)[C@H](C)C[C@H]2[C@@H]3CCC4=CC(=O)C=C[C@]4(C)[C@@]3(F)[C@@H](O)C[C@@]21C | -4.32% [at 42.5 µM] |
| OCCN(CCO)CCN(CCO)CCO | -1.05% |
| CCc1cc(Cl)c(OC)c(C(=O)NC[C@@H]2CCCN2CC)c1O | 1.1% [at 42.5 µM] |
| O=C1CCC(C2CCCCC2)CC1 | -9.72% |
| CCCNC(C)C(=O)Nc1c(C)csc1C(=O)OC (stereo not given) | -1.49% [at 42.5 µM] |
| Cc1ccc([N+](=O)[O-])c(N)c1 | -10.6% |
| OCc1c2ccccc2cc2ccccc12 | -18.3% |
| CCOC(=O)CS | -14.3% |
| CCCCNC(=S)NCCCC | -66.6% |
| CCCOc1ccc2c(c1)CC[C@@H]1[C@@H]2CC[C@]2(C)C(OC)CC[C@@H]12 (stereo not given in full) | -2.22% [at 42.5 µM] |
| C[C@@H]1CN(c2c(F)c(F)c3c(=O)c(C(=O)O)cn(C4CC4)c3c2F)C[C@H](C)N1 | 1.67% [at 19 µM] (active) |
| CCN(CC)CC1CCCCN1CC(=O)N1c2ccccc2C(=O)Nc2cccnc21 (stereo not given) | 8.53% [at 42.5 µM] |
| CCCCCCCCOC(=O)CCCCCCCCC(=O)OCCCCCCCC | 3.45% |
| FC(F)(F)c1ccccc1 | 2.08% |
| Cc1cc2c(s1)Nc1ccccc1N=C2N1CCN(C)CC1 | -1.9% [at 42.5 µM] |
| CCOC(=O)c1cc(=O)c2c(OCC(COc3cccc4oc(C(=O)OCC)cc(=O)c34)OC(=O)[C@@H](N)CCCCN)cccc2o1 | 8.23% [at 42.5 µM] |
| C1CCOC1 | 1.79% |
| Cc1cccc(C)c1NC(=O)CN1CCCCCC1 | 0.669% [at 42.5 µM] |
| ClC(Cl)Cl | -1.48% |
| CCc1cc2cc(OC)c(OC)cc2c(Cc2ccccc2)n1 | -12.2% [at 42.5 µM] |
